Screening data as filed in PubChem.
An excerpt weighted towards active compounds, which were near 19% of everything screened.
TDP1 cell noCPT = qHTS for Inhibitors of human tyrosyl-DNA phosphodiesterase 1 (TDP1): qHTS in cells in absence of CPT | DT40 Tdp1-/- hTDP1 cells, no CPT, ATP luminescence, 48 h | actives 15% (n = 420,000) | Potency, µM (top dose mostly 46.2 µM), inactives show at the highest dose activity change, negative = growth inhibition, actives largely listed as inhibitors | AID 686978, 2013; also: nearly all actives have a fitted effect of over 55% in size
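Seeded 400 DT40-hTDP1 cells/well (vehicle DMSO, no 20 nM CPT); pinned compounds; ≥48 hr at 37 °C; CellTiter-Glo luminescence as viability measure.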
RORg inh = blocks mouse ROR gamma transcriptional activity. Drosophila S2 Gal4-RORgamma UAS-luciferase reporter, 20 h. actives 5.4% (n = 310,000). Potency, µM (series often up to 53.6 µM), for inactives: at the highest dose activity change, negative = inhibition, most hits filed as inhibitors. P51450. AID 2551; also: nearly all actives have a fitted effect of over 60% in size
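Stably transfected Drosophila Schneider cells are the test system, with ROR gamma fused to Gal4 and luciferase under UAS control; luminescence is read after 20 hr of 700 uM copper sulfate induction at ambient temperature.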
DT40 TDP1 CPT = growth inhibition of DT40 Tdp1-/-;hTDP1 cells with camptothecin (screen for TDP1 inhibitors) | chicken DT40 Tdp1-/-;hTDP1 cells + 20 nM CPT, ATP luminescence, 48 h | Potency, µM (series often up to 46.2 µM), without a hit: at the top dose activity change, negative = growth inhibition, usual class: inhibitors | actives 12% (n = 420,000) | AID 686979; also: nearly all actives have a fitted effect of over 55% in size
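Cell growth measured by CellTiter-Glo luminescence after a minimum 48 h, 37 C compound exposure with 20 nM CPT in Tdp1-knockout DT40 cells stably expressing hTDP1, seeded 400/well; qHTS titration format.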
VP16 counter = counter-screen for ROR gamma inhibitors: Gal4-VP16 reporter | Drosophila S2 Gal4-VP16 UAS-luciferase, luminescence, 20 h | Potency, µM (highest dose often 53.6 µM), inactives show top-dose activity, negative = inhibition, most hits filed as inhibitors | actives 3.5% (n = 310,000);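 also: Gal4-VP16 expression switched on by copper sulfate through the metallothionein promoter; nearly all actives have a fitted effect of over 50% in size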
TDP1 block = inhibitors of human tyrosyl-DNA phosphodiesterase TDP1. Potency, µM (top dose mostly 130 µM), without a hit: top-dose activity change, negative = inhibition, most hits filed as inhibitors. actives 0.28% (n = 350,000). recombinant TDP1, AlphaScreen DNA substrate cleavage; also: nearly all actives have a fitted effect of over 40% in size
Target sequence (Q9NUW8 whole entry, looked up): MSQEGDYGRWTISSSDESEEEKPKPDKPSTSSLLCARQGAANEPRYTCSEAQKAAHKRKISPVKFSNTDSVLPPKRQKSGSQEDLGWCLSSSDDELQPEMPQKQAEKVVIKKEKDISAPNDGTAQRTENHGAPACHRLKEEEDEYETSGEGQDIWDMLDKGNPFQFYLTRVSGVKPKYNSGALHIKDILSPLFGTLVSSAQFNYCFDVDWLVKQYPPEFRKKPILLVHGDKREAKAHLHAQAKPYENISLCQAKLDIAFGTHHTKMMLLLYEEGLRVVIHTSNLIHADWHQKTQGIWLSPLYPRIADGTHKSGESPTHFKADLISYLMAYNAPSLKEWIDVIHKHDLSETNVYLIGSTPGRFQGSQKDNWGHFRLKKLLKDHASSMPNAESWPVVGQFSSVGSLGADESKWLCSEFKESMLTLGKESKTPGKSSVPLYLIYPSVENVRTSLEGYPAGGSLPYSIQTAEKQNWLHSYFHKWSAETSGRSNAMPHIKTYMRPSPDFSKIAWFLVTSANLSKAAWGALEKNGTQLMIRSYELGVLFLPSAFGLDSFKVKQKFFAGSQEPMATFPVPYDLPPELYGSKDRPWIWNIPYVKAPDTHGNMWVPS
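Recombinant E. coli-expressed Tdp1 (1 nM) preincubated with compound 15 min at RT, then 5'-biotin/3'-phosphotyrosine-FITC DNA substrate (15 nM) added for 5 min. AlphaScreen beads (10 ug/ml) added, 10 min RT; tyrosine-FITC cleavage read as signal loss.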
Numbers without * were called inactive; ? = inconclusive; . = no result given; ! = not confirmed by another sample; [ ] = remark or other dose. Calls follow the shape of the dose curve; as a rule, active = well fitted curve in the direction sought with a large enough effect; inconclusive = small, poorly fitted or top-dose-only effect, or another doubt; inactive = no such curve, though single readings can be large; an effect the other way counts as inactive or inconclusive. % is scaled to controls: 0 for no effect and ±100 for the full control effect; potency is read from the fitted curve at half-maximal effect.

SMILES	TDP1 cell noCPT	RORg inh	DT40 TDP1 CPT	VP16 counter	TDP1 block
CCOc1ccccc1NC(=S)NCc1ccco1	-13%	10µM*	-1%	?	2%
O=C(NC(=S)Nc1ccccc1[N+](=O)[O-])c1ccccc1	-21%	?	-2%	2µM*	.
CC(C)(C)c1ccc(C(=O)Nc2cccnc2)cc1	?	?	?	1%	.
CC1(C)CC[C@]2(C(=O)n3ccnc3)CC[C@]3(C)[C@H](C(=O)C=C4[C@@]5(C)C=C(C#N)C(=O)C(C)(C)[C@@H]5CC[C@]43C)[C@@H]2C1	0.65µM*	.	0.58µM*	.	.
Cc1onc(-c2c(F)cccc2Cl)c1C(=O)OCC(=O)c1c(N)n(C)c(=O)n(C)c1=O	?	35%	?	-9%	4%
COc1ccc(OCC(O)CN2CCOCC2)cc1 (stereo not given)	3%	-10%	13%	-3%	.
NC(=S)NNC(=S)Nc1ccccc1	?	?	?	-1%	5%
Clc1cccc(Nc2nc(N3CCOCC3)nc(N3CCOCC3)n2)c1	?	0%	?	0%	9%
CCOc1ccc(-c2cc(C(=O)NCCCn3ccnc3)c3cc(Br)ccc3n2)cc1	10µM*	?	12µM*	?	.
Cc1cc(OCc2cc(C(=O)N(C)Cc3nonc3C)no2)cc(C)c1Cl	-3%	-9%	?	-3%	-13%
Cc1nc2ccc(C(=O)Nc3cccc(OCC(=O)N(C)C)c3)cn2c1N(C)CC1CCCCC1	13µM*	.	21µM*	.	.
COc1cc(/C=N/NC(=O)/C(=C\c2ccc([N+](=O)[O-])cc2)NC(=O)c2ccccc2)cc(OC)c1O	?	?	-30%	-1%	7%
CN(CCNC(=O)c1ccc(/C=N/O)nc1)Cc1ccccc1	-8%	15%	-17%	-3%	5%
Cc1ccc(NC(=O)CSC2=NN3CCCC(=O)N=C3S2)cc1Cl	21µM*	1%	?	0%	4%[0.0935 µM]
COc1ccc(NS(=O)(=O)c2cc(NC(=O)c3cc(=O)c4ccccc4o3)ccc2OC)cc1	-22%	32%	3%	-20%	2%
CSc1cccc(CN2CCCC(C(=O)Nc3cccc(-n4cccn4)c3)C2)c1 (stereo not given)	?	-11%	?	-4%	1%
CC(c1nc2ccccc2[nH]1)n1c(=O)c(-c2ccco2)nc2ccccc21 (stereo not given)	18µM*	.	13µM*	.	.
Cc1ccc(-n2nc3c(N4CCCC(C(=O)NCc5ccc(Cl)cc5)C4)nnc(C)c3c2C)cc1 (stereo not given)	18µM*	.	9.2µM*	.	3%
Cc1cnc(C(=O)Nc2ccc(N3CCN(C(=O)OC(C)(C)C)CC3)cc2)cn1	2.3µM*	24%	4.6µM*	6%	2%
CCCCn1c(N)c(N(CCOC)C(=O)c2ccc(NC3CC3)c([N+](=O)[O-])c2)c(=O)[nH]c1=O	1%	.	-15%	.	.
CCOC(=O)c1c(CSc2ccccc2)oc2ccc(O)cc12	21µM*	-36%	?	-26%	-1%
CN(C)CCCN(C(=O)COc1ccccc1)c1nc2ccc(F)cc2s1	-29%	-10%	-10%	-1%	2%
CC(C)CN1CC(COCc2ccccc2)Oc2ccccc2S1(=O)=O (stereo not given)	?	.	21µM*	.	-4%[56.1 µM]
CCC(C(=O)Nc1c(C)cccc1C)n1c(-c2ccc(-c3ccccc3)cc2)nc2ccccc21 (stereo not given)	15µM*	.	15µM*	.	.
O=C(NC1CC2CCCC(C1)N2Cc1ccco1)NC12CC3CC(CC(C3)C1)C2 (stereo not given)	18µM*	0%	21µM*	3%	4%
SMILES	TDP1 cell noCPT	RORg inh	DT40 TDP1 CPT	VP16 counter	TDP1 block
Nc1c(C(=O)Nc2ccccc2)sc2nc3c(cc12)CN(Cc1ccccc1)CC3	23µM*	.	?	.	9%
Cc1cnc(C(=O)Nc2ccc(F)cc2)cn1	-18%	1%	1%	-6%	-3%
COc1ccc(CNC(=O)c2cnc3cc(C)ccn3c2=O)cc1	?	8%	?	-15%	1%
O=C(CCS(=O)(=O)c1ccccc1)Nc1ccc(-c2nc3ccccc3s2)cc1	-6%	?	11%	5.6µM*	-1%
Fc1ccc(NCc2nc3ccccc3n2CCOc2ccccc2Cl)cc1	?	.	?	.	6%
Cc1ccc(CS(=O)(=O)c2ncc(Cl)c(C(=O)Nc3nnc(C(C)C)s3)n2)cc1	12µM*	?	5.8µM*!	7.1µM*	2%
CCSc1oc(-c2cccs2)nc1S(=O)(=O)c1ccccc1	?	?	?	-2%	0%
CCOC(=O)C1=C(Nc2ccccc2)CSC1	0%	.	1%	.	.
CC(O)c1nc2cc([N+](=O)[O-])ccc2n1Cc1ccccc1 (stereo not given)	?	4%	?	2%	2%
Cc1nnn(C23C[C@@H]4C[C@@H](CC(C(=O)N5CCN(c6ccccc6)CC5)(C4)C2)C3)n1	13µM*	-9%	18µM*	0%	1%
COc1ccc2nc(-n3c(C)ccc3C)sc2c1	-29%	9%	-27%	2%	9%
C=CCNC(=S)/N=c1/scc(C)n1C	-4%	?	-29%	-1%	0%
N#Cc1c(-n2ncnc2-c2ccc(F)cc2)sc2c1CCCCC2	-23%	.	1%	.	5%[12.3 µM]
Cc1cc(-n2c(C)cc(C(=O)CSc3nnnn3-c3ccc(Cl)cc3)c2C)no1	7.3µM*	34%	?	-2%	2%
Oc1ccc(/C=C/c2ccnc3ccccc23)cc1	12µM*	-40%	18µM*	-9%	5%
CCOc1ccc(/C=N/n2c(C3CCCCC3)n[nH]c2=S)cc1	?	4µM*	?	?	.
COc1ccc(CCC(=O)Nc2ccc(Cl)c(S(=O)(=O)N3CCCC3)c2)cc1	?	20%	21µM*	?	6%
COc1ccc2c(c1)c(=O)oc1cc3occ(C(C)(C)C)c3cc12	-23%	12%	-17%	3%	-11%
Cc1nn2cc(-c3cccc(Cl)c3)cnc2c1Br	5.8µM*	15%	?	25%	-3%
Cc1cccc[n+]1C1C(c2ccc([N+](=O)[O-])cc2)C(C#N)=C(C(=C=[N-])C#N)NC1(O)C1CC1 (stereo not given)	-25%	-21%	11%	-3%	3%
O=C(NCC(c1ccc(F)cc1)N1CCOCC1)c1nn(-c2ccccc2)c(=O)c2ccccc12 (stereo not given)	21µM*	.	?	.	0%
COc1cc2nc(CCNCc3ccccc3)nc(NC3CCN(C)CC3)c2cc1OC	5µM*	.	5.6µM*	.	.
CCc1ccc(-c2cc(C)no2)cc1S(=O)(=O)NCc1ccc(OC)cc1	1µM*	.	0.92µM*	.	-3%
